Screening data as filed in PubChem.
DUSP3 inh: blocks human VHR1 dual specificity phosphatase | AID 1654 | 290,000 tested, 0.52% active | inhibition, % at 13.3 µM | P51452 | recombinant VHR phosphatase, pNPP absorbance; in the data active = inhibition above about 50%
Target sequence (P51452 whole entry, looked up): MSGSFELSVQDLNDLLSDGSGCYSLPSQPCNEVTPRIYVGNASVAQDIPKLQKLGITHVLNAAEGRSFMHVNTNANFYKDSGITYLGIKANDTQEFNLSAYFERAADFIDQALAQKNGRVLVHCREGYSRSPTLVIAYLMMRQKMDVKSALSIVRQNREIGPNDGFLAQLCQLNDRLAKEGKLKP
Mtb hypoxia rep: reduces hypoxia-regulated biosensor signal in M. tuberculosis | M. tuberculosis hypoxia-regulated fluorescent reporter, fluorescence | fluorescence inhibition, % (concentration not given with the values) | 300,000 tested, 0.1% active | AID 1159583; in the data active = fluorescence inhibition mostly above about 23%, no sharp cut-off; inactive = mostly below about 17%
GDH-TPI counter: counter-screen for M. tuberculosis FBA inhibitors: GDH-TPI coupled enzymes; GDH-TPI coupled enzyme counterscreen, NADH absorbance; inhibition, % at 4.8 µM; 360,000 tested, 1.2% active; AID 588335; in the data active = inhibition above about 30%;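 note: 0% = DMSO wells and 100% = wells lacking the enzyme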
Mtb betalactam: beta-lactam sensitization of Mtb H37Rv; M. tuberculosis H37Rv growth with meropenem, percent inhibition; 330,000 tested, 0.27% active; inhibition, % at 25 µM; call rule not given here;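 note: growth measured after seven days incubation then overnight dye step; 0% = bacteria only wells and 100% = bacteria with antibiotic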
FBA Mtb inh: inhibits M. tuberculosis FBA enzyme. purified M. tuberculosis FBA, fluorescence read-out. inhibition, % at 1 µM. 360,000 tested, 2.3% active; in the data active = inhibition above about 27%;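 note: 0% = vehicle and 100% = reference inhibitor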
Target sequence (P9WQA3 whole entry, looked up): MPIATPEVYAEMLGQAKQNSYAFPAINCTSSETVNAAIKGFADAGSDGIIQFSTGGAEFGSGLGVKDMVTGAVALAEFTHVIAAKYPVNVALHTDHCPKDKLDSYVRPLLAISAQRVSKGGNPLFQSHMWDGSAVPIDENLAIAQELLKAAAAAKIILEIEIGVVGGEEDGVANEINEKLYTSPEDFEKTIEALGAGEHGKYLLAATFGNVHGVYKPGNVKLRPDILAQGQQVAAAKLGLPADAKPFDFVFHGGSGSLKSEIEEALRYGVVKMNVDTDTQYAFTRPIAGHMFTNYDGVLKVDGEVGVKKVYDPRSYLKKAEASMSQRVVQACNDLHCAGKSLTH
Active calls of the source: *; x = not tested or not shown; + = active, no number; ! = not confirmed by another sample. The list is not random: actives were taken first. Their share in the collection is about 3.6%.

SMILES	DUSP3 inh	Mtb hypoxia rep	GDH-TPI counter	Mtb betalactam	FBA Mtb inh
COc1cc(/C=C2/SC(=S)N(Cc3ccccc3)C2=O)ccc1OCC(=O)O	1.7	x	11.4	5.8	-2.1
C/C(C=NNc1nc2ccccc2[nH]1)=C\c1ccccc1	x	-10.2	x	x	x
Oc1ccc(C=Nc2ccccc2-c2nc3ccccc3[nH]2)c(O)c1	34.1	2.2	32.6*	0.9	166.1*
COc1ccc(-c2nc(C#N)c(NCCCN(C)C)o2)cc1OC	-6.0	-2.6	12.0	-2.9	+
Nc1nn(-c2ccccc2)nc1C(=O)OCc1ccccc1F	15.5	-0.2	3.8	73.0	135.2*
COc1ccccc1-c1cc(C(F)(F)F)c(C#N)c(=O)[nH]1	13.6	13.4	9.9	-8.6	+
CC(=NNC(=O)c1cc(C)nc2ccccc12)c1ccccn1	x	2.4	x	x	x
Cc1ccc(-c2nc(C#N)c(N3CCC(C(N)=O)CC3)o2)cc1	1.4	5.4	15.1	-0.2	178.7*
Cc1cccc(C=NNC(=O)c2ccc(F)cc2)n1	x	11.6	x	x	x
Cc1cc(NC(=NS(=O)(=O)c2ccc(Cl)cc2)c2ccc(F)cc2)no1	x	-0.9	x	x	x
Cc1c(NC(=S)N/N=C/c2cc([N+](=O)[O-])ccc2O)c(=O)n(-c2ccccc2)n1C	12.0	x	49.4*	-2.3	-10.8
CC1CN(CCc2ccccc2)C(=O)C1CC(=O)NCc1ccccc1 (stereo unspecified)	x	3.7	x	x	x
CCCC(=O)Nc1ccc(-c2cn3cccnc3n2)cc1	13.0	8.5	18.4	-7.4	+
CCOC(=O)N1CCN(/C=C(\C#N)c2nc3ccccc3s2)CC1	41.4	-6.1	34.6*	-15.1	1.4
N#Cc1c(C(F)(F)F)cc(-c2ccc(Cl)cc2)[nH]c1=O	-0.1	0.4	3.8	7.3	177.3*
O=C(O)c1ccc(N/N=C/c2cn(Cc3ccccc3F)c3ccccc23)cc1	5.0	x	42.0*	10.8	11.1
COC(=O)C1=C(c2cccc(C#N)c2)CC2CCC1N2C(=O)NCCOc1ccccc1Cl (stereo unspecified)	x	6.2	x	x	x
COc1cccc(C=NNC(=O)CCn2cnc3ccccc32)c1	x	12.3	x	x	x
COc1ccc(OC)c(C=Nc2ccccc2-c2nc3ccccc3[nH]2)c1	8.3	3.0	16.9	-2.7	+
Cc1nc(NC(=O)c2cc3c(s2)CCCCC3)sc1C(=O)N(C)C	-0.2	-6.7	16.3	19.9	-1.0
C=CCNC(=O)c1ccc(C(=O)c2ccccc2)cc1	13.6	1.9	-10.2	-1.1	0.6
O=C(C=Cc1cccs1)N1CCC2(CC1)Oc1ccc(Cl)cc1C(=O)C21CC(c2cccnc2)=NO1 (stereo unspecified)	x	-5.3	x	x	x
CC(=O)Nc1ccc(S(=O)(=O)C(C#N)c2nc3ccccc3nc2NCCO)cc1 (stereo unspecified)	2.6	6.8	22.7	-12.6	+
C=C(C)C1CC=C(CN2CCN(Cc3ccccc3)CC2)CC1 (stereo unspecified)	-3.8	22.2	3.5	82.2	-2.8
COc1ccc2c(c1)C(c1ccc([N+](=O)[O-])cc1)=NNC(c1ccco1)=N2	22.8	6.4	33.3*	8.7	-0.6
SMILES	DUSP3 inh	Mtb hypoxia rep	GDH-TPI counter	Mtb betalactam	FBA Mtb inh
C#CCOCCOCCOCCNc1nc(N2CCN(C(=O)C(C)n3cc(CCCN=C(N)N)nn3)CC2)nc(N2CCN(C(=O)C(C)n3cc(CCCN=C(N)N)nn3)CC2)n1 (stereo unspecified)	x	10.6	x	x	x
CCN1CCN(c2nc(N)c([N+](=O)[O-])c(Nc3cccc(C)c3)n2)CC1	8.2	8.4	34.9*	-2.1	0.7
O=C(NCc1ccco1)c1ccc(=O)oc1	-11.6	x	49.7*	-15.8	-0.7
Cc1ccc(S(=O)(=O)NN=Cc2ccc(Cl)c([N+](=O)[O-])c2)cc1	x	-3.2	x	x	x
Cn1cc(C(=O)c2ccc(Cl)cc2Cl)cc1C(=O)NN=C(N)COc1ccccc1	x	1.3	x	x	x
O=C(N/N=C/C(Br)=C/c1ccccc1)c1ccncc1	7.7	x	36.0*	99.1	-1.4
O=C1OCCN1C(=O)[C@H]1[C@H](c2ccc(Cl)cc2)C(c2ccc(F)cc2)=NN1c1ccc(Br)cc1	x	3.9	30.9*	x	55.1*
Cc1ccc(/C=N/NC(=O)c2cc3c(ccc4ccccc43)o2)o1	29.0	x	22.1	x	5.3
CC(CCC1CC(C)OC1=O)=NNC(N)=O (stereo unspecified)	x	1.7	x	x	x
CCCCOC(=O)Nc1nnc(CCOCC)s1	7.1	8.1	46.8*	-5.7	-0.4
CCOc1ccc2nc(NCCNC(=O)c3cc(OC)c(OC)c(OC)c3)c(C#N)cc2c1	17.2	9.8	-8.1	-4.7	0.9
COc1ccc(C2Nc3cccc4cccc(c34)N2)cc1	28.2	8.1	2.8	39.3	-0.4
O=C1C(Cc2ccccc2)NCCCCC(c2ccc(Cl)cc2)N1Cc1ccc(Cl)cc1 (stereo unspecified)	x	15.6	x	x	x
CC(C)(OC1OC(CO)C(O)C(O)C1O)C1Cc2cc3ccc(=O)oc3cc2O1 (stereo unspecified)	x	7.5	x	x	x
COc1ccc(C(=O)Cn2cnc3ccccc3c2=O)cc1	54.8*	x	-7.7	-3.1	0.0
COc1ccc(/C=C/c2cc(-c3ccc(C)cc3)o[n+]2C)cc1	42.0	x	54.8*	99.7	12.5
C/C(=N\NC(=O)CC#N)c1cc2ccc(O)cc2oc1=O	-3.0	x	17.1	-4.8	+
COc1ccc(NC(=O)N(C)CC2Oc3ccc(NC(=O)c4ccncc4)cc3C(=O)N(C(C)CO)CC2C)cc1 (stereo unspecified)	x	15.4	x	x	x
Cc1cc2nc(/C=C/c3cccnc3)[nH]c2cc1C	-4.5	11.9	44.8*	4.3	+
CCc1cc(=O)oc2cc(OCC(=O)NCCCN3CCCC3=O)ccc12	33.9	1.9	4.3	3.3	19.2
CCOc1ccc2oc(C(=O)OCC(=O)NC(=O)NC)c(C)c2c1	20.1	6.2	15.6	7.2	8.2
O=C(Nc1ccccc1)C1CC=CC2CCN(Cc3ccccc3)C(=O)C21 (stereo unspecified)	x	5.4	x	x	x
Cc1nc2ccccc2c2nc(N)nn12	22.0	13.9	5.1	-5.8	5.9
COc1cc(-c2nc3ccc(N4CCN(C)CC4)cc3[nH]2)cc(OC)c1OC	20.2	14.2	11.0	6.1	+
COc1ccc(CNC(=O)c2cc3c(=O)n4ccccc4nc3n(Cc3cccnc3)c2=N)cc1	19.9	-8.9	17.7	-11.6	7.9
Cc1ccc(-c2cn3cccnc3n2)cc1NC(=O)c1ccc(Br)o1	12.7	22.5	41.1*	96.8	+
Cc1ccc(S(=O)(=O)N2C(c3ccc(Cl)c(Cl)c3)CC=C(C(=O)O)C2c2ccccc2)cc1 (stereo unspecified)	x	7.2	x	x	x
Cc1c(CC(=O)NCC(=O)NCC(=O)O)c(=O)oc2cc3c(cc12)CCC(C)(C)O3	9.6	-5.1	21.9	-1.9	194.0*
Cc1ccc(S(=O)(=O)C(C#N)c2nc3ccccc3nc2OCCO)cc1 (stereo unspecified)	29.7	2.3	13.8	5.6	5.1
CCc1nn(CCCC(=O)N2CCN(c3ccc(OC)cc3)CC2)c(=O)c2cc3occc3n12	56.8*	4.1	-6.5	-6.7	-1.3
